Screens (PubChem BioAssay)
BRCA1 expr up: qHTS Assay to Identify Small Molecule Activators of BRCA1 Expression; MCF7-BRCA1-FFLuc reporter, luminescence, 48 h; response scale: scaled: vehicle 0%, 10 µM genistein 100%; Potency, µM (highest dose often 46.1 µM), hits mostly activators; hit rate 1.1% among 380,000; AID 624202, 2012; note: nearly all actives have a fitted effect of over 80% in size
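Reporter cells (MCF7, BRCA1 promoter-firefly luciferase) received library compounds across a concentration series for 48 h. End-point luminescence was measured and concentration-effect curves derived after normalization.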
p53 reactivator: qHTS assay for re-activators of p53 using a Luc reporter. Potency, µM (doses to about 92.2 µM), usual class: activators. AID 504706, 2011. hit rate 0.063% among 320,000. H1299 p53-A138V BP100-luciferase reporter, luminescence, 24 h; note: nearly all actives have a fitted effect of over 45% in size
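H1299 (p53-null), stable ts p53-A138V + BP100-Luc; 1000 cells/well, Opti-MEM/10% FBS; cpd 4 pt, 1:5; 24 h, 37 deg C, 5% CO2; detection reagent 10 min RT; luminescence.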
miR-21 act: qHTS Assay for Modulators of miRNAs and/orActivators of miR-21. 340,000 tested, under 10 active. Potency, µM (doses to about 38.3 µM), hits mostly activators. HeLa miR-21 FLuc reporter, luciferase, 48 h. AID 2288, 2010;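 note: miR-21 action dims this reporter so a rising signal means less miR-21 action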
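HeLa miR-21-FLuc reporter line, endogenous miR-21; 2000 cells/well in DMEM/10% FBS; compound titration up to ~40uM final, 48 h, 37 degree Celsius; luciferase detection reagent, 15 min lysis, CCD luminescence.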
Anesthetic bind: qHTS Assay for Identification of Novel General Anesthetics; Ferritin light chain (Equus caballus), P02791; apoferritin/1-aminoanthracene competitive binding, fluorescence; Potency, µM (series often up to 77.5 µM), most hits filed as inhibitors; hit rate 0.074% among 350,000; note: nearly all actives have a fitted effect of over 20% in size
Target sequence (P02791 2-175 limits assumed): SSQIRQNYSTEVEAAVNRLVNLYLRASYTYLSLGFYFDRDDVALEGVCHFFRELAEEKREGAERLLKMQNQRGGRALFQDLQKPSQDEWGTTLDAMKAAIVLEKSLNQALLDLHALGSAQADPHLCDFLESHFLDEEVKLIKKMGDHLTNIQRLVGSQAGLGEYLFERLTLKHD
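In PBS, apoferritin at 10 uM is loaded with 1-AMA from a 50% saturated solution. After 10 min of compound exposure at ambient temperature, reduced 535 nm fluorescence indicates probe displacement.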
Hits are given with their value; . = inactive; ? = inconclusive; / = no result shown. Hits are enriched below; roughly 1.1% of the tested compounds scored in any of these assays. Calls come from the whole dose curve; as a rule, active = well fitted curve in the direction sought with a large enough effect; inconclusive = small, poorly fitted or top-dose-only effect, or another doubt; inactive = no such curve, though single readings can be large; an effect the other way counts as inactive or inconclusive.

SMILES | BRCA1 expr up | p53 reactivator | miR-21 act | Anesthetic bind
Cc1cc([N+](=O)[O-])ccc1NC(=O)c1cc2ccccc2o1 | 7.94µM | / | . | .
O=C(CS)Nc1ccc2ccccc2c1 | . | . | . | .
COc1ncc(C2=CC(=O)CC(C)(C)C2)cn1 | . | . | / | /
O=C(c1ccccc1)c1cc2ccccc2o1 | 10µM | ? | . | ?
Cc1cc(NC(=O)c2cccc(Oc3ccccc3)c2)n[nH]1 | 11.2µM | . | . | .
CC(=O)c1cccc(NC(=S)NC(=O)c2ccc(Br)cc2)c1 | ? | ? | . | .
Cc1ccc2nc(NC(=O)COC(=O)c3ccncc3)sc2c1 | 8.9µM | . | . | .
Clc1ccc(Cl)c2sc(N3CCOCC3)nc12 | . | / | / | /
COC(=O)c1ccc2nc(NC(=O)COC(=O)CSc3nc(C)cc(C)n3)sc2c1 | . | ? | . | .
Cn1cccc1/C=N/NC(=O)c1ccccn1 | 10µM | . | . | .
CCn1c(COc2ccccc2)nc2ccccc21 | . | ? | . | .
O=C(CSc1ccc(Cl)cc1)N1CCOCC1 | . | . | . | .
CC(=O)Nc1ccc(NC(=O)Nc2cccc(Cl)c2)cc1 | ? | . | . | .
CCc1ccc(/C=N/N2CCN(c3ccccn3)CC2)cc1 | 13µM | . | . | .
Cc1nc(-c2ccc3c(c2)OCCO3)cs1 | 7.94µM | . | . | ?
Fc1ccccc1NC(=S)NCCc1cccc(Cl)c1 | 7.94µM | ? | . | .
CCn1cc(C(=O)N2CCN(c3ccc(F)cc3)CC2)c(=O)c2cc(S(=O)(=O)N3CCOCC3)ccc21 | . | / | . | .
CC1(C)CC(NC(=O)c2ccc(Cl)c(S(=O)(=O)N(Cc3ccccc3)c3ccccc3)c2)CC(C)(C)N1 | . | . | / | /
S=C(Nc1ccc(Cl)cc1)Nc1ccc2c(c1)OCCO2 | 7.08µM | ? | . | .
COc1ccc(-c2noc(CC(=O)N(C)c3ccccc3F)n2)cc1 | / | / | . | .
CC(C)N(C(=O)COC(=O)c1ccc(Cl)c(S(N)(=O)=O)c1)C(C)C | . | . | . | .
CCOCN(C(=O)Cn1c(CC(C)C)nc2ccccc21)c1c(C)cccc1CC | . | / | . | .
CCN1CCN(Cc2ccccc2NC(=O)Nc2ccc(C)cc2)CC1 | 6.3µM | . | . | .
CCOc1ccc(N(CC(=O)Nc2ccc(C)cc2)S(C)(=O)=O)cc1 | 8.91µM | ? | . | .
O=C(C[n+]1cc(-c2ccc(F)cc2)n2c1CCC2)c1cccs1 | 2µM | . | . | .
SMILES | BRCA1 expr up | p53 reactivator | miR-21 act | Anesthetic bind
CC(C)OC(=O)N(C)C[C@H]1OCc2cn(nn2)CCCC(=O)N([C@H](C)CO)C[C@@H]1C | . | / | / | /
CN(C)C(=O)C(Sc1ccc(S(=O)(=O)N2CCCC2)cn1)c1ccccc1 (stereo unspecified) | . | . | / | /
O=[N+]([O-])c1ccc(-c2cn3c(n2)SCC3)cc1 | 8.91µM | / | / | /
Cc1cccc(C(=O)Nc2nc3ccc(S(C)(=O)=O)cc3s2)c1 | 3.2µM | ? | . | .
CCN(Cc1ccccc1)C(=O)Cn1cc(S(=O)(=O)Cc2cccc(Cl)c2)c2ccccc21 | / | / | . | .
CC(C)(C)Nc1nc(Cl)nc(Nc2ccccc2)n1 | 11.2µM | ? | . | .
Nc1ccc(S(=O)(=O)N2CCOCC2)cc1 | . | / | / | /
CC(=O)c1ccc(NC(=O)Nc2cccc(Cl)c2)cc1 | 7.08µM | ? | . | .
O=C(Cc1cccs1)N/N=C/c1ccccc1 | . | . | . | .
COc1ccc(-c2nc(-c3ccccc3OC)no2)cc1OC | 10µM | ? | . | ?
O=C(Nc1ccc2nccnc2c1)Nc1ccccc1Cl | 10µM | . | . | .
CCOc1ccc(N(CC(=O)Nc2cc(C)cc(C)c2)S(C)(=O)=O)cc1 | 12.6µM | ? | . | .
COc1cccc(NC(=O)c2ccc3c(c2)CCCC3)c1 | . | ? | . | .
Cc1cc(=O)oc2cc(NC(=O)c3cc4ccccc4o3)ccc12 | / | . | . | .
CC(C)[C@H](NC(=O)N1c2ccccc2NC(=O)[C@@H]1C(C)C)C(=O)N[C@H](Cc1ccccc1)C(=O)O | . | / | . | .
CCN(c1cccc(C)c1)c1ncnc2nc[nH]c12 | . | . | . | .
CCN1CCN(CC(=O)Nc2nc3ccc(C)cc3s2)CC1 | . | ? | . | .
Cc1ccc(CNc2ccc(N3CCOCC3)cc2)cc1 | ? | / | . | ?
COc1ccccc1C(=O)NCCC(=O)N1CC(C)OC(C)C1 (stereo unspecified) | . | / | / | /
CC(=O)c1cccc(NC(=S)NC(=O)c2ccc(C)cc2)c1 | 7.9µM | ? | . | .
CC(C)n1cnc(S(=O)(=O)N2CCCC(C(=O)NCc3ccccc3Cl)C2)c1 (stereo unspecified) | . | / | . | .
Cc1c(CNC2CCC(C)CC2)c(C(=O)O)c(C)n1Cc1ccccc1F (stereo unspecified) | / | / | . | .
CC(=NO)c1ccc2c(c1)Cc1cc([N+](=O)[O-])ccc1-2 | 5.6µM | / | / | /
Cn1cccc1C(=O)N/N=C/c1c(Cl)cccc1Cl | 6.3µM | ? | . | .
CCn1nccc1C(=O)Nc1cc(Cl)ccc1Cl | . | . | . | .
SMILES | BRCA1 expr up | p53 reactivator | miR-21 act | Anesthetic bind
COc1cc(C(F)(F)F)ccc1C(=O)NCCc1ccco1 | 6.3µM | . | . | .
COc1ccc2c(c1)CCCC21NC(=O)N(CC(=O)N2CC(C)OC(C)C2)C1=O (stereo unspecified) | . | . | / | /
O=C1C(=O)N(C2CCN(S(=O)(=O)c3ccc(F)cc3)CC2)CCN1Cc1ccccc1 | / | / | . | .
Cc1ccc2oc(C(=O)N(C)Cc3ccon3)c(C)c2c1 | 8.9µM | . | . | .
O=C(N1CCc2cc(S(=O)(=O)NC[C@H]3O[C@@H](n4ccc(=O)[nH]c4=O)[C@H](O)[C@@H]3O)ccc2C1)C(F)(F)F | . | / | / | /
CCCC(=O)N=C1SC2CS(=O)(=O)CC2N1c1ccc(-c2nc3ccc(C)cc3s2)cc1 (stereo unspecified) | 16µM | ? | . | .
Nc1cc([N+](=O)[O-])ccc1Nc1ccccc1 | . | . | . | 16µM
O=c1c2ccccc2nc2c3ccccc3c(Cl)nn12 | / | . | . | .
CCC(C)N1C(=O)S/C(=C/c2ccc(N3CCOCC3)cc2C)C1=O (stereo unspecified) | 8.9µM | ? | . | .
Cn1c(C(=O)N2CCCc3ccccc32)cc2sccc21 | . | . | . | 12.6µM
Cc1ccc(-c2nnc(SCC(=O)NC(C)(C)C)nc2-c2ccc(C)cc2)cc1 | / | / | . | .
CCCc1cc(=O)oc2cc(C)c3c(C(C)(C)C)coc3c12 | / | / | . | .
CCOC(=O)C1(Cc2ccccc2Cl)CCN(C(=O)CN2CCOC2=O)CC1 | 12.6µM | . | . | .
CN1CCCN(Cc2nc(-c3ccc(Cl)cc3)no2)CC1 | 13µM | . | . | .
CC(C)C1C(=O)Nc2ccc(S(=O)(=O)NCCc3ccc(Cl)cc3)cc21 (stereo unspecified) | . | / | . | .
O=C(NNC(=O)c1cc2ccccc2o1)c1ccc(F)cc1 | . | . | / | /
COc1ccccc1NC(=O)Nc1nc2ccc(S(N)(=O)=O)cc2s1 | 4µM | . | . | .
CCC/C(=N\NC(=O)CNC(=O)c1ccc(Cl)cc1)c1ccccc1 | . | . | . | 15.8µM
CCOc1ccc(NC(=O)c2ccc(NC(=O)COC(=O)Cc3ccc(OC)cc3)cc2)cc1 | 4.47µM | . | . | .
Cc1cccc(C(=O)Oc2ccc3ccc(O)cc3c2)c1 | . | / | . | .
